Only some compounds are listed: those with a hit (about 0.5% of all), similar ones and a draw of the others.
AddAB inh: growth inhibition of E. coli expressing H. pylori AddAB, primary screen, AddAB inhibitor project, absorbance; AID 435030, 2010; actives 0.29% (n = 330,000); inhibition, % at 11.9 µM; in the data active means inhibition above about 12%;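 further: 0% = vehicle wells of infected cells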
phage Ecoli inh: growth loss of phage-infected E. coli, primary screen, RecBCD inhibitor project, absorbance, with phage, HTS. actives 0.26% (n = 360,000). inhibition, % at 11.9 µM; in the data active means inhibition above about 11%
E coli growth-1: E. coli V3065 growth inhibition, primary screen, counter-screen for AddAB inhibitor project, absorbance, OD600; actives 0.27% (n = 330,000); inhibition, % at 11.9 µM; 18 h; AID 449728, 2010;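 active means inhibition above the campaign's mean inhibition across all tested compounds plus 3 SD, cut at about 9.9% in these data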;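 further: uninfected addAB+ strain grown without phage in ampicillin broth; 0% = DMSO wells and 100% = ciprofloxacin 0.95 µg/ml wells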
Tat transport: E. coli Tat export inhibitors, primary screen, MC4100, TorA-mCherry reporter, fluorescence, single point; inhibition, % at 10 µM; actives 0.036% (n = 340,000); AID 488895, 2010;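 active means mean replicate inhibition at least 50% and at least half of replicates individually reaching 50%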;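 further: exported cargo escapes ClpAP degradation while cytoplasmic cargo is degraded and loses fluorescence; 0% = median of neutral control wells and 100% = median of NaSCN control wells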
E coli growth-2: E. coli growth inhibition, primary screen, OD600 | AID 1053175, 2014 | Escherichia coli growth, 23 h; hits give low values | OD600 absorbance (test concentration not listed) | actives 0.21% (n = 330,000);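 active means OD600 absorbance below the run mean of sample wells minus 3.6 SD, in any replicate, cut at about 0.56 in these data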
AddAB conf: growth loss of phage-infected E. coli expressing H. pylori AddAB, confirmation, AddAB inhibitor project, absorbance, E. coli V3065, T4 phage, triplicate; inhibition, % at 11.9 µM; actives 64% (n = 880); OD; T4 phage with gene 2 nonsense mutations; shares compounds with AddAB inh;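 active means mean inhibition above a set limit taken from the earlier primary screen, cut at about 13% in these data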;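 further: higher means less bacterial growth since AddAB block lets phage replicate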
RecBCD counter: growth loss of RecBCD+ E. coli with mutant T4 phage, counter-screen for AddAB inhibitor project, absorbance, V66 E. coli | shares compounds with AddAB inh | OD growth | inhibition, % at 11.9 µM | actives 73% (n = 880);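 active means mean inhibition above the mean of solvent-only control wells plus 3 SD, cut at about 4% in these data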;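 further: optical density read after an 18 h incubation at 37 °C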
Bact viability: bacterial viability inhibition counter-screen, confirmation, counter-screen for AddAB inhibitor project, absorbance | shares compounds with AddAB inh | absorbance (AddAB counterscreen) | inhibition, % at 11.9 µM | actives 35% (n = 880) | AID 488956, 2010; in the data active means inhibition above about 25%
* hit, by the source's call; x = no result shown.

SMILES	AddAB inh	phage Ecoli inh	E coli growth-1	Tat transport	E coli growth-2	AddAB conf	RecBCD counter	Bact viability
O=C(NNC(=O)C1CCN(S(=O)(=O)c2ccccc2)CC1)c1ccccc1O	4	6	3	-4	0.71	x	x	x
O=C(Nc1ccc([N+](=O)[O-])cc1)Nc1ccc(OC(F)F)c(Cl)c1	15*	13*	15*	-8	0.29*	15*	17*	11
Cc1cccnc1NC(=O)c1ccc([N+](=O)[O-])o1	92*	12*	24*	-5	0.58	91*	12*	24
O=c1c2ccccc2[nH]c2ccc(F)cc12	14*	10	10*	-3	0.61	7	8.8*	3
COc1ccc(C=NNc2nnc(C)n2N)cc1OC	x	x	x	x	0.7	x	x	x
Cc1cccc2cc(C#N)c(N3CCC(O)CC3)nc12	13*	3	2	-12	0.7	2	0	-1
O=c1[nH]c(/C(=N\O)c2ccccc2)no1	16*	10	18*	-31	x	25*	4.3*	21
CCOC(=O)Cc1c(C)nc2c(-c3ccccc3OC)c(C)nn2c1C	1	2	1	2	0.7	x	x	x
Oc1c(Cl)cc(Cl)cc1Sc1cc(Cl)cc(Cl)c1O	15*	x	16*	x	x	10	15*	12
CC(C)C[C@H]1CNC(=S)N1C[C@H]1CCCN1C[C@H](Cc1ccc(O)cc1)N1C[C@H](Cc2ccc(O)cc2)N(CC2CCCCCC2)C1=S	x	4	x	x	x	x	x	x
Oc1ccc(N=Nc2ccccc2-c2nn[nH]n2)c(O)c1	14*	7	15*	-3	0.6	8	6.7*	1
COc1cc(CN2CCCC(C(=O)c3ccc(C(C)(C)C)cc3)C2)cc(OC)c1O (configuration not stated)	5	-1	1	3	0.68	x	x	x
Cc1ccccc1NC(=O)c1ccc([N+](=O)[O-])o1	24*	10	11*	-9	0.65	31*	6.7*	12
CC1OC2(C)OC(=N)C1(C#N)C(C#N)(C#N)C2c1ccccc1 (configuration not stated)	37*	1	23*	-8	0.68	2	0	1
CC(C)N1CCc2c(sc(NC(=O)c3nc4ccccc4s3)c2C(N)=O)C1	-2	0	-2	-5	0.69	x	x	x
CCn1cc(C(=O)NCCc2ccccc2)c(=O)c2cc(F)c(N3CCN(C)CC3)cc21	21*	2	13*	7	0.6	71*	0	22
COc1ccc(/C=N/NC(=S)SC)cc1OC	18*	8	13*	-1	x	44*	12*	30*
CCNC(=O)CSc1nnc(-c2ccccc2)n1-c1ccc(OCC)cc1	0	2	-1	-11	0.67	x	x	x
O=C(Nc1ccccc1O)c1ccccc1O	24*	9	13*	2	0.48*	5	8.2*	-1
CCOC(=O)[C@H]1[C@H]2COc3ccccc3[C@@H]2N2C(=O)c3c(C)cc(C)cc3NC(=O)[C@@]12C	5	0	2	1	x	x	x	x
Cn1c(=O)n(C)c2cc(C=NNC(=O)c3cc4cc(Br)ccc4o3)ccc21	x	x	x	x	0.62	x	x	x
Cc1cc(/C=N/NC(=O)c2ccccc2F)c(C)n1-c1ccccc1	131*	4	-1	1	x	1	2	0
Cc1ccc(-c2noc(N=O)c2NO)cc1	24*	5	19*	-15	0.61	33*	7.9*	31*
Cc1ccc(NC(=O)COC(=O)C2CCN(c3ccc(C(F)(F)F)cn3)CC2)cc1C	96*	6	53*	9	0.71	-4	-2	-3
CCC(=O)N1CCN(c2ccc(Cl)cc2NC(=O)c2ccc([N+](=O)[O-])o2)CC1	3	2	3	1	0.72	x	x	x
SMILES	AddAB inh	phage Ecoli inh	E coli growth-1	Tat transport	E coli growth-2	AddAB conf	RecBCD counter	Bact viability
Cc1[nH]nc(SCC(=O)Nc2ccc(C#N)cc2)c1[N+](=O)[O-]	10	10	7	-8	x	x	x	x
Cc1cc(-c2ccccc2)n(-c2cc(NN=Cc3ccccc3O)ncn2)n1	x	x	x	x	0.71	x	x	x
CCOC(=O)c1c(SCCN2CCCC2)n(-c2ccccc2)c(=S)n(-c2ccccc2)c1=O	x	2	x	-1	x	x	x	x
O=C(C(=O)N1CCN(c2ccc([N+](=O)[O-])cc2)CC1)c1cn(CC(=O)N2CCOCC2)c2ccccc12	-2	0	1	23	0.74	x	x	x
CCOC(=O)C1=CCC(c2cccc3ccccc23)N(S(=O)(=O)c2ccc(C)cc2)C1 (configuration not stated)	x	-1	x	x	x	x	x	x
CCCNC(=O)Cn1c(=O)oc2cc(S(=O)(=O)N3CCCC3)ccc21	55*	-2	37*	0	0.76	-2	-1	-4
O=[N+]([O-])c1ccc(N/N=C/c2ccc[nH]2)cc1	12*	6	6	1	x	13*	2	5
O=C(Nc1ccccc1)N(Cc1ccccc1)C1=NCCS1	2	1	0	-4	0.79	x	x	x
NC(=S)N/N=C/c1cn(CCC(=O)O)nc1-c1cccc(Br)c1	4	0	1	3	x	x	x	x
CC(NC(=S)NC1CCCCC1)C(c1cccs1)N1CCOCC1 (configuration not stated)	3	-2	1	3	0.69	x	x	x
Cc1cc(=O)n(-c2ccc(O)cc2)[nH]1	98*	11	93*	-3	0.54	78*	7.7*	46*
O=S(=O)(NCCc1csc(-c2cccnc2)n1)c1ccc(F)cc1	2	3	1	3	0.7	x	x	x
CC(C)N=C(N)N=C(N)Nc1ccc(Cl)cc1	-2	6	4	15	0.64	x	x	x
CC(=O)Nc1cccc(C(=O)NCCc2ccco2)c1	12*	8	12*	-22	0.66	7	10*	8
O=[N+]([O-])c1ccc(/C=N/n2cnc3ccccc32)s1	15*	7	9	-25	x	98*	5.9*	20
COc1ccc(CNC(=O)C2CCN(S(=O)(=O)c3cccc4cccnc34)CC2)cc1	14*	3	2	3	0.69	-6	0	-3
Cn1c(N2CCOCC2)c(C=NO)c2ccccc21	x	x	x	x	0.69	x	x	x
